Test [1] in a line: Her2 expression decrease, cell viability multiplex – SKBR3 breast tumor cells, AlphaScreen, ATP viability, primary screen (AID 461;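 active = Her2 level under about 52% in both replicate screens, with viability over 70% of control, limit read from the data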;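 as to Her2 level: lower value means less Her2 protein in the cells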;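 as to viability: percent of carrier control wells set as 100% viability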). To be noted: SKBR3 Her2 protein level, 18-24 h, measured here: SKBR3 viability, ATP luminescence, at 10 µM. On the technique in general: Bead proximity is the source of the signal in Alpha formats.
The target in test [2] is Receptor tyrosine-protein kinase erbB-2 (Homo sapiens) (UniProt P04626). The test is described as above. The settings on record: 18-24 h, at 10 µM, stronger effect = lower value.
Receptor tyrosine-protein kinase erbB-2 (Homo sapiens), sequence (P04626 whole entry, looked up): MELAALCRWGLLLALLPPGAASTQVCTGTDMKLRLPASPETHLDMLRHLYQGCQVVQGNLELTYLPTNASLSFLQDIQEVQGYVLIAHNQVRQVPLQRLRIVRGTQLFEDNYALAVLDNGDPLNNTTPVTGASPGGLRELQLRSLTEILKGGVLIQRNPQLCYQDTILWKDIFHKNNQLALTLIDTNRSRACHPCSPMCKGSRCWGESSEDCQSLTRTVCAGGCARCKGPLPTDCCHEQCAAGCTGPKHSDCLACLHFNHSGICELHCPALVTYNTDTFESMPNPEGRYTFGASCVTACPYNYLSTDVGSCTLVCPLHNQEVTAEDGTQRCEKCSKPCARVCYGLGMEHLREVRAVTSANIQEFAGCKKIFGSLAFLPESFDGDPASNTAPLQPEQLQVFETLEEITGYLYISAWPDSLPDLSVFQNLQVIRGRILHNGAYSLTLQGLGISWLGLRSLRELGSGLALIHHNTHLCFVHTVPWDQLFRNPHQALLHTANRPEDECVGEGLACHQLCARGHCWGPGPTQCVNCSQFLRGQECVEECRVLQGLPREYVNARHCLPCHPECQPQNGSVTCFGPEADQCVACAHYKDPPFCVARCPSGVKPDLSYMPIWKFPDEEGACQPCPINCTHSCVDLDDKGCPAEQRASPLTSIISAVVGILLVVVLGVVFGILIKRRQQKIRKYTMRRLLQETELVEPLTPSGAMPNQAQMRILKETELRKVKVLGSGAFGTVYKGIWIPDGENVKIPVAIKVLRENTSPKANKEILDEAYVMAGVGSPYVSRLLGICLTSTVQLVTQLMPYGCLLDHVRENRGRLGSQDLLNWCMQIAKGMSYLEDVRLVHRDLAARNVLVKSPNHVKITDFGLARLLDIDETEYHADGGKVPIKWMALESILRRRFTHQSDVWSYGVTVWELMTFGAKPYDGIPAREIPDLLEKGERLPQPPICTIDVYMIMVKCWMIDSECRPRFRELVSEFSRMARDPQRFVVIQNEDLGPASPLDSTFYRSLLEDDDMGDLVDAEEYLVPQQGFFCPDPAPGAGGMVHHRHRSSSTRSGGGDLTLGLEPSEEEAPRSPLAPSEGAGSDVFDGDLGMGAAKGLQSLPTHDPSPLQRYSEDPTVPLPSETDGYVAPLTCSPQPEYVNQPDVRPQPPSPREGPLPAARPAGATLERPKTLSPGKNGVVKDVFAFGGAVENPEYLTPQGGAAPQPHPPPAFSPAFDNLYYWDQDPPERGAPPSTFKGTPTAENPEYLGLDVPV
A short description of test [3]: reduced viability of SK-BR-3 breast cancer cells – cell-based, 24 h, human, pilot screen (AID 572;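 active = viability at or below 10% of carrier control in both of two separate runs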;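 also: compound exposure lasted between 18 and 24 h rather than exactly 24 h; 100% = carrier-treated control wells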). To be noted: SK-BR-3 viability, CellTiter-Glo luminescence, at 10 µM, stronger effect = lower value.
A short description of test [4]: HUVEC growth inhibition – cell-based, human, primary screen (AID 575;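 active = viability at or below 30% in both replicate assays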;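 also: 100% = median of untreated cell wells with 0.1% DMSO on each plate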). The settings on record: HUVEC proliferation, CellTiter-Glo luminescence, 72 h; at 10 µM; stronger effect = lower value. A general note: In ATP-based viability assays light output follows the ATP content of the culture.
The nature of test [5]: H69AR cell proliferation blockers – human, duplicate replicates, primary screen (AID 580;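 active = viability at or under a set limit in both replicates, limit being median viability minus 3 SD, cut at about 48% in these data, passing the limit was not always enough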;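 also: 100% = mean luminescence of untreated wells and 0% = no signal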). To be noted: H69AR lung tumor cells viability, ATP luminescence, 72 h; at 10 µM; stronger effect = lower value.
A short description of test [6]: MRP1 drug-resistance reversers in H69AR cells – cell-based, doxorubicin co-treatment, pilot screen (AID 601;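 active = viability loss from added drug above about 55%, and viability with drug at most 40%, in both replicates, limit read from the data, passing the limit was not always enough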). The settings on record: CellTiter-Glo, 72 h, at 10 µM; for differential viability (reversal): stronger effect = higher value.
Test [7] is described as follows: yeast transport mutant growth inhibition pilot in 384-well plates, post-Golgi transport modulator project (AID 636; in the data active = inhibition above about 31%). The settings on record: absorbance 615 nm, about 18 h, stronger effect = higher value.
The nature of test [8]: growth suppression of yeast trafficking mutant, preliminary HTS, modulators of trafficking downstream of Golgi apparatus project, 1536-format plate, OD 615 nm (AID 637; in the data active = inhibition above about 30%). The settings on record: yeast transport mutant growth, absorbance 615 nm, 18 h; stronger effect = higher value.
The nature of test [9]: S. cerevisiae growth inhibition in permissive medium (OD615), pilot counter-assay for S. cerevisiae lifespan shortening project, permissive growth control (AID 705;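 active = growth inhibition above 25% in both replicates, a cutoff set 3 SD above the mean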). The settings on record: OD615, 24 h, at 10 µM, stronger effect = higher value.
Test [10] in a line: S. cerevisiae growth inhibition in restrictive medium, OD615, pilot screen, restrictive growth control, yeast lifespan reduction project (AID 706;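 active = growth inhibition above a set limit, 3 SD over mean compound inhibition, in both replicates, cut at about 43% in these data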;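 also: modified DeaD lifespan yeast strain shifted to restrictive glucose medium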). The settings on record: OD615, 48 h, at 10 µM, stronger effect = higher value.
Test [11] is described as follows: doxorubicin toxicity protection in MRP-1 cells – H69AR cells, CellTiter-Glo, duplicate, MRP-1 activator project, pilot screen (AID 807;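 active = viability increase at or above a cutoff of the median across tested compounds plus 3 SD, cut at about 8.5% in these data, passing the limit was not always enough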;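 also: compound pretreatment 18-22 h then 72 h combined with doxorubicin; 0% = doxorubicin alone and 100% = vehicle without doxorubicin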). The settings on record: H69AR viability with doxorubicin, CellTiter-Glo luminescence; at 10 µM; stronger effect = higher value.
Test [12] can be described thus: viability of HCT116 without oncogenic beta-catenin – human colon tumor cells, pilot screen (AID 823).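 Also: 0% = wells killed by 20 µM Hyamine and 100% = untreated DMSO cell wells.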 To be noted: HCT116 beta-catenin knockout viability, CellTiter-Glo, 60 h; at 10 µM; stronger effect = lower value.
Test [13] can be described thus: viability of PTEN-null HCT116 cells – cell-based, HCT116 clonal line, CellTiter-Glo, pilot screen (AID 824;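 active = viability at or below 27.92% in each of two runs, the all-compound median minus 4 SD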;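 also: 0% = 20 µM Hyamine control and 100% = vehicle cell control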). To be noted: HCT116 PTEN-deleted viability, 60 h, at 10 µM, stronger effect = lower value.
Test [14] is described as follows: RAM pathway blockade in budding yeast – dse1pr::URA3 reporter, 5-FOA selection, pilot screen (AID 869;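 active = inhibition over a set limit, the all-compound mean plus 3 SD, in both replicate runs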;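 also: 0% = DMSO wells with no growth and 100% = 10 µM 1-NA-PP1 with full growth; RAM network block rescues cells from 5-FOA so hits raise OD615 growth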). The settings on record: S. cerevisiae dse1pr::URA3 5-FOA growth, OD615, 2 d; at 10 µM; stronger effect = higher value; strain carries analog-sensitive mutant Cbk1 kinase.
Test [15] can be described thus: RAM signaling pathway blockade in yeast – S. cerevisiae, Pdr1DBD-CYC8 efflux-inhibited sensitized strain, primary screen (AID 1298;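 active = RAM network inhibition above 8.4% in each of two replicates, 3 SD over the compound average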;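 also: 0% = DMSO untreated cells without growth and 100% = 10 µM 1-NA-PP1 full growth; higher means more yeast growth rescued from 5-FOA killing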). To be noted: S. cerevisiae cbk1-as DSE1-URA3 strain, 5-FOA growth OD615, 2 d; at 50 µM; stronger effect = higher value.
Setting [16] is: H69AR cells + 2 uM doxorubicin, measured here: viability with 2 uM doxorubicin, stronger effect = lower value.
Where [17] appears, read: H69AR cells, compound alone cytotoxicity.

The structures appear in SMILES notation. Results filed as inconclusive are left out. The source made the active and inactive calls.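 The calls were made as follows, unless noted: active = cell viability at or below a set limit in both duplicate runs, the limit being the all-compound median minus 4 SD (cut at about 23% in these data, passing the limit was not always enough); inconclusive = no clear call, values can overlap the other calls; inactive = the rest.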

As a reminder, the viability is a read-out of living cells in per cent, often relative to untreated cells. As usually defined, the inhibition is the relative decrease from the control value, in per cent.

Take `CCc1c(C)c2c(C)nn(-c3ccccc3)c2[nH]c1=O`: the viability in test [1] is 83%; in [3] it was 83% (inactive); in test [4] it was 68.9% (inactive); in test [5], 90.1% (inactive); in test [6] (setting [16]), 84.2%; in test [6] (setting [17]), 90.1%. Also, the figures for the viability in test [12] and in test [13] were 85.1% (inactive) and 79% (inactive), respectively. Also, the Her2 level in test [2] is 81.5% (inactive). Besides, the differential viability (reversal) in [6] (H69AR cells + 2 uM doxorubicin) is 5.91% (inactive). Moreover, the inhibition in [7] is -0.65% (inactive); in test [8], -1.31% (inactive); in [14], 1.53% (inactive). Also, the results for the growth inhibition in test [9] and in test [10] were -3.86% (inactive) and 4.15% (inactive), respectively. The viability increase in [11] was -2.75% (inactive). Besides, the RAM network inhibition in test [15] was 0.31% (inactive).

On to `CC1=C(C(=O)OC2CCCC2)C(c2ccc(C)o2)C2=C(CC(c3cccs3)CC2=O)N1` (stereo not drawn), for which the viability in [1] was 148%; in [3], 148% (inactive); in [4], 75.1% (inactive); in [5] it was 74.8% (inactive); in [6] (setting [16]), 61.5%; in [6] (setting [17]), 74.8%. The viability in [12] is 46.3% (inactive); in [13], 58.9% (inactive). Further, in [2], the Her2 level was 108% (inactive). For the same compound, the differential viability (reversal) in test [6] (H69AR cells + 2 uM doxorubicin) is 13.3% (inactive). In addition, the results for the inhibition in test [7], in test [8] and in test [14] were -1.17% (inactive), -11% (inactive) and 1.68% (inactive), respectively. Moreover, the results for the growth inhibition in test [9] and in test [10] were -3.79% (inactive) and -19.9% (inactive), respectively. In addition, in [11], the viability increase was -4.36% (inactive). Also, the RAM network inhibition in test [15] was 2.7% (inactive).

Consider `O=S(=O)(c1ccc(F)cc1)N1CCC(N2CCCC2)CC1`, for which the viability in [1] is 104%; in test [3] it was 104% (inactive); in test [4], 89% (inactive); in test [5], 91.2% (inactive); in test [6] (setting [16]), 80.9%; in test [6] (setting [17]), 91.2%. Further, the viability in test [12] was 96.2% (inactive); in [13], 95.9% (inactive). The Her2 level in test [2] is 96% (inactive). Further, in test [6] (H69AR cells + 2 uM doxorubicin), the differential viability (reversal) is 10.3% (inactive). In addition, the values for the inhibition in test [7], in test [8] and in [14] were -4.4% (inactive), 3.67% (inactive) and 1.23% (inactive), respectively. Further, the growth inhibition in test [9] was -0.015% (inactive); in test [10], -5.88% (inactive). In [11], the viability increase is -2.89% (inactive). For the same compound, the RAM network inhibition in test [15] is 0.93% (inactive).

Take `CCCCCOc1ccc(C2NC(=O)NC2=O)cc1` (stereo not drawn): the viability was 97% in test [1]; 97% (inactive) in [3]; 102% (inactive) in test [4]; 106% (inactive) in test [5]; 88.1% in test [6] (setting [16]); 106% in test [6] (setting [17]). Besides, the results for the viability in test [12] and in test [13] were 101% (inactive) and 94.5% (inactive), respectively. The Her2 level in [2] was 109% (inactive). For the same compound, the differential viability (reversal) in test [6] (H69AR cells + 2 uM doxorubicin) was 18.2% (inactive). Also, the inhibition in test [7] was -4.93% (inactive); in test [8] it was -3.5% (inactive); in test [14], 0.245% (inactive). The values for the growth inhibition in [9] and in [10] were -7.17% (inactive) and -19.9% (inactive), respectively. The viability increase in test [11] is -1.63% (inactive). Further, the RAM network inhibition in test [15] is 1.57% (inactive).

`CCOc1ccc(N(CC(=O)NC2CCCC(C)C2C)S(=O)(=O)c2c(C)noc2C)cc1` (stereo not drawn): the viability is 89.5% in test [1]; 89.5% (inactive) in test [3]; 64.3% (inactive) in test [4]; 73.1% (inactive) in test [5]; 66.3% in [6] (setting [16]); 73.1% in test [6] (setting [17]). Further, the viability in test [12] is 82.8% (inactive); in [13] it was 83.6% (inactive). Further, in [2], the Her2 level was 81.5% (inactive). For the same compound, the differential viability (reversal) in test [6] (H69AR cells + 2 uM doxorubicin) is 6.81% (inactive). For the same compound, the figures for the inhibition in test [7], in test [8] and in test [14] were 1.41% (inactive), 13.5% (inactive) and 0.98% (inactive), respectively. Further, the results for the growth inhibition in test [9] and in test [10] were -9.98% (inactive) and -14.4% (inactive), respectively. In [11], the viability increase is -1.09% (inactive). For the same compound, the RAM network inhibition in [15] is 6.62% (inactive).

For `CC1(C)Cc2ccccc2C(N)=C1C#N`, the viability in test [1] is 93.5%; in [3], 93.5% (inactive); in [4], 87.5% (inactive); in [5], 93.7% (inactive); in test [6] (setting [16]), 83.8%; in test [6] (setting [17]), 93.7%. The viability in [12] is 89.9% (inactive); in test [13], 91.8% (inactive). In addition, in [2], the Her2 level is 111% (inactive). In test [6] (H69AR cells + 2 uM doxorubicin), the differential viability (reversal) is 9.91% (inactive). Besides, the inhibition in test [7] was 4.81% (inactive); in test [8] it was -3.11% (inactive); in [14], 0.81% (inactive). Further, the growth inhibition in test [9] was 4.29% (inactive); in test [10] it was -0.06% (inactive). The viability increase in test [11] was -0.77% (inactive). Also, the RAM network inhibition in [15] was 0.69% (inactive).

Take `COc1ccc(-c2nc(C)c(C(C)=O)n2O)cc1OC`: the viability in test [1] is 89%; in [3] it was 89% (inactive); in test [4], 91% (inactive); in test [5], 94.9% (inactive); in [6] (setting [16]), 85.3%; in [6] (setting [17]), 94.9%. Besides, the viability was 96.5% (inactive) in [12] and 90.1% (inactive) in test [13]. Further, the Her2 level in test [2] is 112% (inactive). For the same compound, the differential viability (reversal) in test [6] (H69AR cells + 2 uM doxorubicin) was 9.6% (inactive). Further, the inhibition in test [7] is -2.05% (inactive); in test [8], -8.33% (inactive); in test [14], 1.42% (inactive). Moreover, the growth inhibition is -5.41% (inactive) in test [9] and 6.06% (inactive) in test [10]. In addition, the viability increase in test [11] is -1.91% (inactive). For the same compound, the RAM network inhibition in [15] is 2.4% (inactive).

In the case of `CC1CCc2nn(CC(=O)NCc3ccc4c(c3)OCO4)cc2C1` (stereo not drawn), the viability is 86.5% in test [1]; 86.5% (inactive) in [3]; 90.7% (inactive) in [4]; 100% (inactive) in [5]; 90.6% in test [6] (setting [16]); 100% in test [6] (setting [17]). For the same compound, the viability was 108% (inactive) in test [12] and 94.5% (inactive) in [13]. For the same compound, the Her2 level in test [2] is 88% (inactive). Moreover, the differential viability (reversal) in test [6] (H69AR cells + 2 uM doxorubicin) was 9.8% (inactive). For the same compound, the figures for the inhibition in [7], in test [8] and in [14] were -2.93% (inactive), 2.79% (inactive) and -0.525% (inactive), respectively. For the same compound, the figures for the growth inhibition in test [9] and in [10] were -0.315% (inactive) and -4.54% (inactive), respectively. For the same compound, the viability increase in test [11] was -0.84% (inactive). For the same compound, in test [15], the RAM network inhibition was 1.68% (inactive).

Turning to `CC1CCC(NC(=O)Cn2ncc3ccccc32)CC1` (stereo not drawn), the viability in test [1] was 106%; in test [3], 106% (inactive); in [4], 107% (inactive); in test [5], 95.5% (inactive); in [6] (setting [16]), 87.6%; in test [6] (setting [17]), 95.5%. Moreover, the viability is 97.9% (inactive) in test [12] and 100% (inactive) in [13]. In addition, the Her2 level in test [2] was 108% (inactive). Also, the differential viability (reversal) in test [6] (H69AR cells + 2 uM doxorubicin) is 7.93% (inactive). In addition, the inhibition in test [7] was -3.47% (inactive); in test [8] it was -8% (inactive); in test [14] it was 1.21% (inactive). For the same compound, the growth inhibition in test [9] is -9.46% (inactive); in test [10], 1.29% (inactive). For the same compound, the viability increase in test [11] is -0.27% (inactive). Also, the RAM network inhibition in test [15] is 1.78% (inactive).
